# According to the supplement of paper PMC8728848:
# About 410 targets per protein were measured; listed, in parts, are those with the strongest signals and a random draw of the rest.
# Key:
# Test in all cases: glycan array binding signal (z-score within array); higher = stronger binding
# Details in all cases: glycan notation: IUPAC condensed, linker removed
# [1] = target: Fuc(a1-2)[Gal(a1-3)]Gal(b1-4)Glc
# Summary of the method: (§1)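 Negative Z-scores can be read as non-binding. The Z-score is calculated within each array and then averaged across arrays of one protein sequence at different concentrations or buffers and across linkers. Arrays, 3228 in all, were curated from the Consortium for Functional Glycomics database and kept only where the protein sequence was available.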
# [2] = target: Fuc(a1-2)[Gal(a1-3)]Gal(b1-4)GlcNAc
# Summary of the method: as §1
# [3] = target: Fuc(a1-2)[Gal(a1-3)]Gal(b1-4)GlcNAc(b1-2)Man(a1-3)[Fuc(a1-2)[Gal(a1-3)]Gal(b1-4)GlcNAc(b1-2)Man(a1-6)]Man(b1-4)GlcNAc(b1-4)GlcNAc
# Summary of the method: as §1
# [4] = target: Fuc(a1-2)[GalNAc(a1-3)]Gal(b1-3)GlcNAc(b1-2)Man(a1-3)[Fuc(a1-2)[GalNAc(a1-3)]Gal(b1-3)GlcNAc(b1-2)Man(a1-6)]Man(b1-4)GlcNAc(b1-4)GlcNAc
# Summary of the method: as §1
# [5] = target: Fuc(a1-2)[GalNAc(b1-3)]Gal
# Summary of the method: as §1
# [6] = target: Fuc(a1-3)[Gal(b1-4)]GlcNAc
# Summary of the method: as §1
# [7] = target: Fuc(a1-3)[Gal3S(b1-4)]GlcNAc6S
# Summary of the method: as §1
# [8] = target: Gal(a1-3)Gal(b1-3)GlcNAc
# Summary of the method: as §1
# [9] = target: Gal(a1-4)Gal(b1-4)Glc
# Summary of the method: as §1
# [10] = target: Gal(a1-6)Glc
# Summary of the method: as §1
# [11] = target: Gal(b1-3)Gal(b1-4)GlcNAc(b1-2)Man(a1-3)[Gal(b1-3)Gal(b1-4)GlcNAc(b1-2)Man(a1-6)]Man(b1-4)GlcNAc(b1-4)GlcNAc
# Summary of the method: as §1
# [12] = target: Gal(b1-3)GalNAc(b1-4)Gal(b1-4)Glc
# Summary of the method: as §1
# [13] = target: Gal(b1-3)GalNAc(b1-4)[Neu5Ac(a2-3)]Gal(b1-4)Glc
# Summary of the method: as §1
# [14] = target: Gal(b1-3)GlcNAc(b1-2)Man(a1-3)[Gal(b1-3)GlcNAc(b1-2)Man(a1-6)]Man(b1-4)GlcNAc(b1-4)GlcNAc
# Summary of the method: as §1
# [15] = target: Gal(b1-3)GlcNAc(b1-3)Gal(b1-3)GlcNAc
# Summary of the method: as §1
# [16] = target: Gal(b1-3)GlcNAc(b1-3)Gal(b1-4)[Fuc(a1-3)]GlcNAc(b1-6)[Gal(b1-3)GlcNAc(b1-3)]Gal(b1-4)Glc
# Summary of the method: as §1
# [17] = target: Gal(b1-4)Glc
# Summary of the method: as §1
# [18] = target: Gal(b1-4)GlcNAc(b1-2)[Gal(b1-4)GlcNAc(b1-4)]Man(a1-3)[Gal(b1-4)GlcNAc(b1-2)Man(a1-6)]Man(b1-4)GlcNAc(b1-4)GlcNAc
# Summary of the method: as §1
# [19] = target: Gal(b1-4)GlcNAc(b1-3)[Gal(b1-4)GlcNAc(b1-6)]GalNAc
# Summary of the method: as §1
# [20] = target: Gal(b1-4)GlcNAc(b1-6)[Gal(b1-3)]GalNAc
# Summary of the method: as §1
# [21] = target: Gal3S(b1-4)[Fuc(a1-3)]Glc
# Summary of the method: as §1
# [22] = target: GalNAc(a1-3)GalNAc(a1-3)Gal(a1-4)Gal(b1-4)GlcNAc
# Summary of the method: as §1
# [23] = target: GalNAc(b1-3)Gal(a1-6)Gal(b1-4)Glc
# Summary of the method: as §1
# [24] = target: Glc(b1-6)Glc
# Summary of the method: as §1
# [25] = target: GlcNAc(a1-4)Gal(b1-4)GalNAc
# Summary of the method: as §1
# [26] = target: GlcNAc(a1-4)Gal(b1-4)GlcNAc(b1-3)Gal(b1-4)[Fuc(a1-3)]GlcNAc(b1-3)Gal(b1-4)[Fuc(a1-3)]GlcNAc
# Summary of the method: as §1
# [27] = target: Man(a1-6)Man
# Summary of the method: as §1
# [28] = target: Man(b1-4)GlcNAc
# Summary of the method: as §1
# [29] = target: Neu5Ac(a2-3)Gal(b1-3)GlcNAc(b1-3)GalNAc
# Summary of the method: as §1
# [30] = target: Neu5Ac(a2-3)Gal(b1-4)[Fuc(a1-3)]GlcNAc(b1-3)Gal(b1-4)[Fuc(a1-3)]GlcNAc(b1-3)Gal(b1-4)[Fuc(a1-3)]GlcNAc
# Summary of the method: as §1
# [31] = target: Neu5Ac(a2-6)Gal(b1-4)GlcNAc(b1-2)Man(a1-3)[Gal(b1-4)GlcNAc(b1-2)Man(a1-6)]Man(b1-4)GlcNAc(b1-4)GlcNAc
# Summary of the method: as §1
# [32] = target: Neu5Ac(a2-6)Gal(b1-4)GlcNAc(b1-2)Man(a1-6)Man(b1-4)GlcNAc(b1-4)GlcNAc
# Summary of the method: as §1
# [33] = target: Neu5Ac(a2-6)Gal(b1-4)GlcNAc(b1-2)Man(a1-6)[GlcNAc(b1-2)Man(a1-3)]Man(b1-4)GlcNAc(b1-4)GlcNAc
# Summary of the method: as §1
# [34] = target: Neu5Ac(a2-8)Neu5Ac(a2-8)Neu5Ac(a2-3)Gal(b1-4)Glc
# Summary of the method: as §1
# [35] = target: Neu5Ac(a2-8)Neu5Ac(a2-8)Neu5Ac(a2-3)[GalNAc(b1-4)]Gal(b1-4)Glc
# Summary of the method: as §1
# [36] = target: Neu5Gc(a2-3)Gal(b1-3)GlcNAc
# Summary of the method: as §1
# [37] = target: Fuc(a1-2)[GalNAc(a1-3)]Gal
# Summary of the method: as §1
# [38] = target: Fuc(a1-2)[GalNAc(a1-3)]Gal(b1-4)Glc
# Summary of the method: as §1
# [39] = target: Fuc(a1-2)[GalNAc(a1-3)]Gal(b1-4)GlcNAc
# Summary of the method: as §1
# [40] = target: Fuc(a1-2)[GalNAc(a1-3)]Gal(b1-4)[Fuc(a1-3)]GlcNAc
# Summary of the method: as §1
# [41] = target: Fuc(a1-2)[GalNAc(a1-4)]Gal(b1-4)GlcNAc
# Summary of the method: as §1
# [42] = target: Fuc(a1-3)[Gal(b1-4)]GlcNAc(b1-2)Man(a1-3)[Fuc(a1-3)[Gal(b1-4)]GlcNAc(b1-2)Man(a1-6)]Man(b1-4)GlcNAc(b1-4)GlcNAc
# Summary of the method: as §1
# [43] = target: Fuc(a1-3)[Gal(b1-4)]GlcNAc(b1-4)Gal(b1-4)[Fuc(a1-3)]GlcNAc(b1-4)Gal(b1-4)[Fuc(a1-3)]GlcNAc
# Summary of the method: as §1
# [44] = target: Fuc(b1-3)GlcNAc
# Summary of the method: as §1
# [45] = target: GlcA(b1-3)Gal
# Summary of the method: as §1
# [46] = target: GlcNAc(b1-6)GalNAc
# Summary of the method: as §1
# [47] = target: GlcNAc3Prop(b1-4)GlcNAc
# Summary of the method: as §1
# [48] = target: Neu5Ac(a2-8)Neu5Ac(a2-8)Neu5Ac
# Summary of the method: as §1
# [49] = target: Neu5Gc(a2-3)Gal(b1-4)Glc
# Summary of the method: as §1
binder,measurement,setting,value
"SspB (Streptococcus gordonii), P16952 (protein) MKNKKEVYGFRKSKVAKTLCGAVLGTALIAFADKAVFADEVTETTSTSTVEVATTGNPATNLPEAQGEMSQVAKESQAKAGSKESALPVEVSSADLDKAVADAKSAGVKVVQDETKDKGTATTATDNAQKQDEIKSDYAKQAEEIKTTTEAYKKEVAAHQAETDKINAENKAADDKYQKDLKSHQEEVEKINTANATAKAEYEAKLAQYQKDLATVKKANEDSQQDYQNKLSAYQTELARVQKANAEAKEAYEKAVKENTAKNEALKVENEAIKQRNETAKATYEAAMKQYEADLAAIKKANEDNDADYQAKLAAYQTELARVQKANAEAKEAYDKAVKENTAKNTAIQAENEAIKQRNETAKATYDAAVKKYEADLAAVKQANATNEADYQAKLAAYQTELARVQKANADAKATYEKAVEDNKAKNAAIKAENEEIKQRNAVAKTDYEAKLAKYEADLAKYKKEFAAYTAALAEAESKKKQDGYLSEPRSQSLNFKSEPNAIRTIDSSVHQYGQQELDALVKSWGISPTNPDRKKSRAYSYFNAINSNNTYAKLVLEKDKPVDVTYTGLKNSSFNGKKISKVVYTYTLKETGFNDGTKMTMFASSDPTVTAWYNDYFTSTNINVKVKFYDEEGQLMNLTGGLVNFSSLNRGNGSGAIDKDAIESVRNFNGRYIPISGSSIKIHENNSAYADSSNAEKSLGARWNTSEWDTTSSPNNWYGAIVGEITQSEISFNMASSKSGNIWFAFNSNINAIGVPTKPVAPTAPTQPMYETEKPLEPAPVAPSYENEPTPPVKTPDQPEPSKPEEPTYETEKPLEPAPVAPSYENEPTPPVKTPDQPEPSKPEEPNYETEKPLEPAPVAPSYENEPTPPVKIPDQPEPSKPEEPTYDPLPTPPLAPTPKQLPTPPVVPTVHFHYSSLLAQPQINKEIKNEDGVDIDRTLVAKQSIVKFELKTEALTAGRPKTTSFVLVDPLPTGYKFDLDATKAASTGFDTTYDEASHTVTFKATDETLATYNADLTKPVETLHPTVVGRVLNDGATYTNNFTLTVNDAYGIKSNVVRVTTPGKPNDPDNPNNNYIKPTKVNKNKEGLNIDGKEVLAGSTNYYELTWDLDQYKGDKSSKEAIQNGFYYVDDYPEEALDVRPDLVKVADEKGNQVSGVSVQQYDSLEAAPKKVQDLLKKANITVKGAFQLFSADNPEEFYKQYVATGTSLVITDPMTVKSEFGKTGGKYENKAYQIDFGNGYATEVVVNNVPKITPKKDVTVSLDPTSENLDGQTVQLYQTFNYRLIGGLIPQNHSEELEDYSFVDDYDQAGDQYTGNYKTFSSLNLTMKDGSVIKAGTDLTSQTTAETDATNGIVTVRFKEDFLQKISLDSPFQAETYLQMRRIAIGTFENTYVNTVNKVAYASNTVRTTTPIPRTPDKPTPIPTPKPKDPDKPETPKEPKVPSPKVEDPSAPIPVSVGKELTTLPKTGTNDATYMPYLGLAALVGFLGLGLAKRKED",glycan array binding signal (z-score),[1],0.486
same,glycan array binding signal (z-score),[2],0.017
same,glycan array binding signal (z-score),[3],2.31
same,glycan array binding signal (z-score),[4],-0.556
same,glycan array binding signal (z-score),[5],0.761
same,glycan array binding signal (z-score),[6],-0.041
same,glycan array binding signal (z-score),[7],0.242
same,glycan array binding signal (z-score),[8],-0.597
same,glycan array binding signal (z-score),[9],-1.22
same,glycan array binding signal (z-score),[10],0.072
same,glycan array binding signal (z-score),[11],-0.672
same,glycan array binding signal (z-score),[12],1.1
same,glycan array binding signal (z-score),[13],-1.62
same,glycan array binding signal (z-score),[14],0.616
same,glycan array binding signal (z-score),[15],-0.283
same,glycan array binding signal (z-score),[16],1.07
same,glycan array binding signal (z-score),[17],-0.34
same,glycan array binding signal (z-score),[18],1.08
same,glycan array binding signal (z-score),[19],5.73
same,glycan array binding signal (z-score),[20],-1.35
same,glycan array binding signal (z-score),[21],0.344
same,glycan array binding signal (z-score),[22],0.985
same,glycan array binding signal (z-score),[23],-0.859
same,glycan array binding signal (z-score),[24],-1.1
same,glycan array binding signal (z-score),[25],-0.557
same,glycan array binding signal (z-score),[26],3.03
same,glycan array binding signal (z-score),[27],2.65
same,glycan array binding signal (z-score),[28],-0.696
same,glycan array binding signal (z-score),[29],0.045
same,glycan array binding signal (z-score),[30],0.022
same,glycan array binding signal (z-score),[31],3.2
same,glycan array binding signal (z-score),[32],1.36
same,glycan array binding signal (z-score),[33],0.081
same,glycan array binding signal (z-score),[34],2.25
same,glycan array binding signal (z-score),[35],2.4
same,glycan array binding signal (z-score),[36],0.179
GH98CBM (Clostridium perfringens) (protein) EVYALEESRDVYLSDLDWLNATHGDDTKSKIVQKNHPFTPGNNNQSTKISLKMEDGSISEFEKGLGTIAGSPSTITYDISGAGVTKFFSYLGIDRSANPINEQYAKVDKIEVVVDGKVIYSTINQFPNGLTYETPAIKVDLNIPENAKRLQLKSYAGEKTWGDEVVYADAKFTAKGDFVN,glycan array binding signal (z-score),[1],2.19
same,glycan array binding signal (z-score),[37],4.81
same,glycan array binding signal (z-score),[38],6.66
same,glycan array binding signal (z-score),[39],8.52
same,glycan array binding signal (z-score),[40],5.47
same,glycan array binding signal (z-score),[41],-0.209
same,glycan array binding signal (z-score),[42],0.041
same,glycan array binding signal (z-score),[43],-0.235
same,glycan array binding signal (z-score),[44],0.118
same,glycan array binding signal (z-score),[45],-0.196
same,glycan array binding signal (z-score),[46],-0.22
same,glycan array binding signal (z-score),[47],-0.189
same,glycan array binding signal (z-score),[28],-0.183
same,glycan array binding signal (z-score),[30],-0.233
same,glycan array binding signal (z-score),[48],-0.247
same,glycan array binding signal (z-score),[49],-0.107
